Assay in all cases: DAPPL (digital affinity profiling via proximity ligation, sequencing); 10 mM Tris-HCl pH 7.5, 50 mM NaCl, 1 mM DTT, 4% glycerol, room temperature, 30 min; GST-TFs on glutathione beads, 16-mer random dsDNA library, 0.1% formaldehyde crosslink after washing; high values mean tight binding
Holding throughout (details): protein: recombinant; tags: N-terminal GST; dsDNA, one strand shown

Test [1] has as its target T1, FLI1 (Homo sapiens, UniProt Q01543 1-452).
T1 sequence: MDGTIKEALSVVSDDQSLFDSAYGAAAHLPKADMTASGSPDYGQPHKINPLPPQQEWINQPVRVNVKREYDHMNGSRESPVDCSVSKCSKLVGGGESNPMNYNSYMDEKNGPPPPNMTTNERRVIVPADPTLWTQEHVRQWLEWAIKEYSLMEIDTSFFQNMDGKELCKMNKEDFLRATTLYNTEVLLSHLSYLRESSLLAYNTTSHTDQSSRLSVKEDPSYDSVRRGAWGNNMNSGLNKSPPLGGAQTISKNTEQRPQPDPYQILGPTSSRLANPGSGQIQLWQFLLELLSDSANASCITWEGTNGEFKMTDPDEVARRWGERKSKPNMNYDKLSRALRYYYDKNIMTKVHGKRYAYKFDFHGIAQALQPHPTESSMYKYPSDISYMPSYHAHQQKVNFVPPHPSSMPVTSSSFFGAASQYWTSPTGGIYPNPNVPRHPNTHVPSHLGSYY
The method in brief:
(§1)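 A tag-only sample was pooled with DNA-barcoded human transcription factors that had been expressed in yeast as GST fusions and captured on glutathione beads. The pools were incubated for 30 min at room temperature with 200 nmole of a random double-stranded 16-mer DNA library in Tris/NaCl/DTT/glycerol buffer, then washed, crosslinked with 0.1% formaldehyde, proximity-ligated (BsaI/T4 ligase, 1 h, 37 °C), PCR-amplified and sequenced on an Illumina NextSeq500. Binding signal is each hexamer's read frequency for a factor divided by its frequency for the tag-only sample.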

For test [2], the target named is T2, ELK1 (Homo sapiens, UniProt P19419 1-428).
T2 sequence: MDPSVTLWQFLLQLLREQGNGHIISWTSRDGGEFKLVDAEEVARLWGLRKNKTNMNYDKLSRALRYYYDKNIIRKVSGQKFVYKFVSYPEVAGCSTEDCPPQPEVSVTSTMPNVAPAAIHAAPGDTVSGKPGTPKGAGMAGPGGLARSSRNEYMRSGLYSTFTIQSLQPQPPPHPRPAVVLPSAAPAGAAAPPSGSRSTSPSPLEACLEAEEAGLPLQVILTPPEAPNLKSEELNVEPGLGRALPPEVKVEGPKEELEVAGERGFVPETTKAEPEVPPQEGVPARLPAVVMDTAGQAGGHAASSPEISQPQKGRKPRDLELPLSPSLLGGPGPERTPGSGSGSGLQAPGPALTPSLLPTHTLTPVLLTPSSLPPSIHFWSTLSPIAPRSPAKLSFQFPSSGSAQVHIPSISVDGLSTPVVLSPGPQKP
The method in brief: as §1

Test [3] concerns the target T3, GABPA (Homo sapiens, UniProt Q06546 1-454).
T3 sequence: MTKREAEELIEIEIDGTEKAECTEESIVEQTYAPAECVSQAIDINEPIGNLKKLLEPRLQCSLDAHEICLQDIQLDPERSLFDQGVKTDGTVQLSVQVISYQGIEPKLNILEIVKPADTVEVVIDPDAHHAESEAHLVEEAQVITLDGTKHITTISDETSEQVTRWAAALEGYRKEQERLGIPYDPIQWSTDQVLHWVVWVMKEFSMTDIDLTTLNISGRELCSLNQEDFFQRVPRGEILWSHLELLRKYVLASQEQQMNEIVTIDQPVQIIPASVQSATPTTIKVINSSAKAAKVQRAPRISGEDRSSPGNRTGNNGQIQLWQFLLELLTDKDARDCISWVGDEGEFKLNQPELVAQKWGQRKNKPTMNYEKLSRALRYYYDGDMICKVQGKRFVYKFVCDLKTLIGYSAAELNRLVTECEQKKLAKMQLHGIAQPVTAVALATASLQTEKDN
A digest of the protocol: as §1

For test [4], the target named is T4, ERG (Homo sapiens, UniProt P11308 1-479).
T4 sequence: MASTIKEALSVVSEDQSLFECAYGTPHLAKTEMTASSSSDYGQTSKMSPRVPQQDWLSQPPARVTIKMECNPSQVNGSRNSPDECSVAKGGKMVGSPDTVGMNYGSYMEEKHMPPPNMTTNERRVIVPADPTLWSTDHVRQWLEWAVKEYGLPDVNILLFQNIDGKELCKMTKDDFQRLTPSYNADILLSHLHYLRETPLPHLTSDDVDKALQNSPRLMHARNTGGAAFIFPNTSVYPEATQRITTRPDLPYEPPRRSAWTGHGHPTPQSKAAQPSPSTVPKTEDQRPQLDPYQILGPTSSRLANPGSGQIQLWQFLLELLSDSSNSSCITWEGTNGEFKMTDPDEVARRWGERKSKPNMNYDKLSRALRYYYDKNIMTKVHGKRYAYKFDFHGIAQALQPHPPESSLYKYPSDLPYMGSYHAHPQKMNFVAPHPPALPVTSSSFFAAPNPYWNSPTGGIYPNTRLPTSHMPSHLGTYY
A digest of the protocol: as §1

The target in test [5] is ELF1 (Homo sapiens, UniProt P32519 1-619). The method in brief: as §1
Sequence of ELF1 (P32519 whole entry): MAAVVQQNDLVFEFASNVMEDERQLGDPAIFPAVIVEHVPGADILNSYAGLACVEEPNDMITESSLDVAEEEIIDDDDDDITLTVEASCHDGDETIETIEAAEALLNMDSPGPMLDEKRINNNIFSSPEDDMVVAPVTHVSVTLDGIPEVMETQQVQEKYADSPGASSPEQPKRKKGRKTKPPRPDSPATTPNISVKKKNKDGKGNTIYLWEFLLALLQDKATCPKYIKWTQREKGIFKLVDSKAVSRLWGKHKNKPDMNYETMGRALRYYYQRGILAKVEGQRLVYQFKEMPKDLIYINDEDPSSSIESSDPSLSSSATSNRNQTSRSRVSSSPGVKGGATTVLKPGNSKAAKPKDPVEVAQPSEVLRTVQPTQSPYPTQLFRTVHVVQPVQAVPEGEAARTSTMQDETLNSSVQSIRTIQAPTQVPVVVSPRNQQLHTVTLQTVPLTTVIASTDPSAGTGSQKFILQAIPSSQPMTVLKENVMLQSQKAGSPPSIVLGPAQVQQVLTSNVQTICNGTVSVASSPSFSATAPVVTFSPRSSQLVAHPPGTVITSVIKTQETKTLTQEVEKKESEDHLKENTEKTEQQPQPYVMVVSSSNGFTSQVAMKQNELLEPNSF
Test [6] has as its target T5, EHF (Homo sapiens, UniProt Q9NZC4 1-300).
T5 sequence: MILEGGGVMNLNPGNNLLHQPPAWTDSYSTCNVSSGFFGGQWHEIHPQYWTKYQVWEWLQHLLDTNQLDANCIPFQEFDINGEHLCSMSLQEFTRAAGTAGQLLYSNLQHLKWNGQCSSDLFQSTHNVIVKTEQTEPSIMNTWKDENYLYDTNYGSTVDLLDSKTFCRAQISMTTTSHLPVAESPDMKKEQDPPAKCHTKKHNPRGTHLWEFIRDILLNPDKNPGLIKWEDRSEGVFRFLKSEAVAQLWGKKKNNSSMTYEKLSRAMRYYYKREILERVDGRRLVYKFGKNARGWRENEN
The method in brief: as §1

Test [7] addresses SPI1 (Homo sapiens, UniProt P17947 1-270). The method in brief: as §1
In test [8] the target is SPIB (Homo sapiens, UniProt Q01892 1-262). A digest of the protocol:
as §1

Test [9] addresses T6, ELK3 (Homo sapiens, UniProt P41970 1-407).
T6 sequence: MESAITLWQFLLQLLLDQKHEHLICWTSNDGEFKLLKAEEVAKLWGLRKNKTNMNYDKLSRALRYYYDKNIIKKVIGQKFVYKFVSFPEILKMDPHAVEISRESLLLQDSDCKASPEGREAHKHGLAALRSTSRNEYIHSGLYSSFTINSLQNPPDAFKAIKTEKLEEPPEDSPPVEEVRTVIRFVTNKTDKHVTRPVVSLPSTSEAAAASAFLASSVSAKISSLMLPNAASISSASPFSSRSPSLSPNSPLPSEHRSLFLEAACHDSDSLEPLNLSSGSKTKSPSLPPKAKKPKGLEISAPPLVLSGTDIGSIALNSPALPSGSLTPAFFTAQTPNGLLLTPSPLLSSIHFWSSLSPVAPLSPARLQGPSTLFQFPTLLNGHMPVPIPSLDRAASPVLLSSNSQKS
A digest of the protocol:
as §1

Test [10] concerns the target T7, FEV (Homo sapiens, UniProt Q99581 1-238).
T7 sequence: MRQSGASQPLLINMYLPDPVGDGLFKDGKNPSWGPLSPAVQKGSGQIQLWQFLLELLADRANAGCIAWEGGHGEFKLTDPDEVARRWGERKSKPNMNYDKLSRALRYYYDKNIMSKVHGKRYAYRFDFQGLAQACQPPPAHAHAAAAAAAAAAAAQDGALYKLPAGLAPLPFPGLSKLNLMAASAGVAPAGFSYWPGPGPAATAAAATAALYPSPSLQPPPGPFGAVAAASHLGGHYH
A digest of the protocol:
as §1

In test [11] the target is ETV5 (Homo sapiens, UniProt P41161 1-510). A digest of the protocol:
as §1

Test [12] deals with T8, SPIC (Homo sapiens, UniProt Q8N5J4 1-248).
T8 sequence: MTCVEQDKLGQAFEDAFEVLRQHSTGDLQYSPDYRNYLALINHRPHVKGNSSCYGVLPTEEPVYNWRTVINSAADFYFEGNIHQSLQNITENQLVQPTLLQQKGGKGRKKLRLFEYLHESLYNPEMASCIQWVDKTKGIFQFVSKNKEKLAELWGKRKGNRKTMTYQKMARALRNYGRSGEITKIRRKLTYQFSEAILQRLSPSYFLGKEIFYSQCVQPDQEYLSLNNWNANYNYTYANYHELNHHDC
A digest of the protocol: as §1

For test [13], the target named is ELF4 (Homo sapiens, UniProt Q99607 1-663). A digest of the protocol: as §1
Sequence of ELF4 (Q99607 whole entry): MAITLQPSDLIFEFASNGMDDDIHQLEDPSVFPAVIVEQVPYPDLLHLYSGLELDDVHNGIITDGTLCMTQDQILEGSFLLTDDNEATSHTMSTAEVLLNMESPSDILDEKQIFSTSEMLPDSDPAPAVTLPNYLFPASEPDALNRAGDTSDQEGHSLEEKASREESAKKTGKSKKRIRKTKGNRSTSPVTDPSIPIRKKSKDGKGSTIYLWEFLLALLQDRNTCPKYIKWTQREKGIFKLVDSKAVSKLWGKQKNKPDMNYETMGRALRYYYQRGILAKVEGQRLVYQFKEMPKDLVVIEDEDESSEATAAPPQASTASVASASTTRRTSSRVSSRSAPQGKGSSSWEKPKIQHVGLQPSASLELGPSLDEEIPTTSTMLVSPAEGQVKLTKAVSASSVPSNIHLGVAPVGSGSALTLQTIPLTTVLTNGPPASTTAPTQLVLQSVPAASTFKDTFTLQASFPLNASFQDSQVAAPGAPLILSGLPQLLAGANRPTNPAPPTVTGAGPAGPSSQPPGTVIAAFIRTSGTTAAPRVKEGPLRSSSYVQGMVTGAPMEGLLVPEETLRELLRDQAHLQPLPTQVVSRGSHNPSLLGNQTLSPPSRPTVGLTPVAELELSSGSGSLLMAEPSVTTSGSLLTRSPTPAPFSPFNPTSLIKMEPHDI
Test [14] concerns the target T9, ELK4 (Homo sapiens, UniProt P28324-2 1-405).
T9 sequence: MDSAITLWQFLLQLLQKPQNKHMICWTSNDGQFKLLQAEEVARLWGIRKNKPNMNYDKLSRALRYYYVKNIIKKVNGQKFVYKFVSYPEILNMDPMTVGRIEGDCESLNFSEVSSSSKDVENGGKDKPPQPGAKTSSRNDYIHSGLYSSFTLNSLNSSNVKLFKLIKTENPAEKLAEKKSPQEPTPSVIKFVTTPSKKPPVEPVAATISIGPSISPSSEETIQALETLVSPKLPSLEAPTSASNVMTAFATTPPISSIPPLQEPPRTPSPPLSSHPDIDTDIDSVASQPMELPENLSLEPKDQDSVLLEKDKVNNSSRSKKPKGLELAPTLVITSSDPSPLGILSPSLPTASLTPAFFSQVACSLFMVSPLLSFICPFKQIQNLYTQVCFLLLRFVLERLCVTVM
A digest of the protocol: as §1

Test [15] has as its target T10, ETV2 (Homo sapiens, UniProt O00321 1-342).
T10 sequence: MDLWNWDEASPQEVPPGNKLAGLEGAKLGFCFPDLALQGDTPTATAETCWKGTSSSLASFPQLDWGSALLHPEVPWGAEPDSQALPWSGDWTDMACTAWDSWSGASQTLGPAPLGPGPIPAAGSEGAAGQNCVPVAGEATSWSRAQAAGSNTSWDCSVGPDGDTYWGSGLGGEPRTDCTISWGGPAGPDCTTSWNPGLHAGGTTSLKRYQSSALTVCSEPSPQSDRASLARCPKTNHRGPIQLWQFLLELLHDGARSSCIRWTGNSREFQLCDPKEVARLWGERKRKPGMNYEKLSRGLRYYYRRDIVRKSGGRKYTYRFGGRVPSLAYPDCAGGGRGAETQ
A digest of the protocol: as §1

Test [16] deals with T11, ELF3 (Homo sapiens, UniProt P78545 1-371).
T11 sequence: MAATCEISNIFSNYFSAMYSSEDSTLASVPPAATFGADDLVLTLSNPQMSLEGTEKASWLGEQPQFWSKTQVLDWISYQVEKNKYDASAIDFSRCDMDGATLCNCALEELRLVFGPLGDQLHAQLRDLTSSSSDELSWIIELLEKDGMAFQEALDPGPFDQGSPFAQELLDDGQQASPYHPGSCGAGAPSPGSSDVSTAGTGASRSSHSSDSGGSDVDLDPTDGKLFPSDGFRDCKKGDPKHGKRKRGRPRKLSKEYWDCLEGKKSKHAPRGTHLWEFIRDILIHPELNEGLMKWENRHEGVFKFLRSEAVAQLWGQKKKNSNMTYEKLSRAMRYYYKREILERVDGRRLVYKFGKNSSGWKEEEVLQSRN
A digest of the protocol: as §1

Test [17] concerns the target ETV1 (Homo sapiens, UniProt P50549 1-477). The method in brief:
as §1

The values that follow come from article PMC7862700, “An all-to-all approach to the identification of sequence-specific readers for epigenetic DNA modifications on cytosine”.

Sequence of ETV1 (P50549 whole entry): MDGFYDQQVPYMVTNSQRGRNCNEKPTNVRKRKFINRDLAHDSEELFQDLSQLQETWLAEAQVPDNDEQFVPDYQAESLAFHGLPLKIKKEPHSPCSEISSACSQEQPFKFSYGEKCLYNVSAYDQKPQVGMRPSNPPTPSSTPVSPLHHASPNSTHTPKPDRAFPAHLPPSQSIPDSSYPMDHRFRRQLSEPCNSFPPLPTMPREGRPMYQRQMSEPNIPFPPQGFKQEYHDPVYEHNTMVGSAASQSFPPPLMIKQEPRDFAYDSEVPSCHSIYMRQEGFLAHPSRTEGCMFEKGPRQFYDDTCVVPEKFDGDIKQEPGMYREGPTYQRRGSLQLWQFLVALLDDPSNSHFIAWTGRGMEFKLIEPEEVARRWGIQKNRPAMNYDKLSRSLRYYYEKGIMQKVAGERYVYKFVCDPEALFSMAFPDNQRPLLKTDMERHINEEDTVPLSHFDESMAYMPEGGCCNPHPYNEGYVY
Sequence of ETV5 (P41161 whole entry): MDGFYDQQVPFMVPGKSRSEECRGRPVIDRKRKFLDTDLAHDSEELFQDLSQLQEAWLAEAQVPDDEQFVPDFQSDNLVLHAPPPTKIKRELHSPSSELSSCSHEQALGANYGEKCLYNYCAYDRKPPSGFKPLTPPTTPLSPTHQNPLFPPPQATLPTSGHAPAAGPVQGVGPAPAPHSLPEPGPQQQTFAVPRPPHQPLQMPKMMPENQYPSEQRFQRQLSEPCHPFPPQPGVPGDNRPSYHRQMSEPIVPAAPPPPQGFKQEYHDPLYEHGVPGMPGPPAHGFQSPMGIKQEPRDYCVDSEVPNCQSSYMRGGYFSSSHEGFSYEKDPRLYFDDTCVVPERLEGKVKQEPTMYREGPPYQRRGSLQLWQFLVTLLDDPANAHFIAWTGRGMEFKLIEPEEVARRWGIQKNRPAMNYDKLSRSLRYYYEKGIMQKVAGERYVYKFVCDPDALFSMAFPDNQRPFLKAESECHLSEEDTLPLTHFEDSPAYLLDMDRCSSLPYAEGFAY
Sequence of SPIB (Q01892 whole entry): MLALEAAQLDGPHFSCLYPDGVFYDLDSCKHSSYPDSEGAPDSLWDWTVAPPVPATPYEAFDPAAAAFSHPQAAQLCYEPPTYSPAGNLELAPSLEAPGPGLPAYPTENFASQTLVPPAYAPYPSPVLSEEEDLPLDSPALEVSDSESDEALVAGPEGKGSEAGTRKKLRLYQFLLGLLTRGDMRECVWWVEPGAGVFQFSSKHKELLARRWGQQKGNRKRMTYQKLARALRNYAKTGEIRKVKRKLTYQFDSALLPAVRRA

For CGTATC, the binding signal in test [1] is 1.2 fold enrichment (6-mer frequency, TF over GST control); in test [2] it was 1.3 fold enrichment (6-mer frequency, TF over GST control); in test [3], 1.29 fold enrichment (6-mer frequency, TF over GST control); in test [4], 1.28 fold enrichment (6-mer frequency, TF over GST control); in test [5], 1.23 fold enrichment (6-mer frequency, TF over GST control); in [6], 1.25 fold enrichment (6-mer frequency, TF over GST control). The binding signal in test [7] is 1.11 fold enrichment (6-mer frequency, TF over GST control); in [8], 1.2 fold enrichment (6-mer frequency, TF over GST control); in [9] it was 1.21 fold enrichment (6-mer frequency, TF over GST control); in test [10], 1.28 fold enrichment (6-mer frequency, TF over GST control); in test [11], 1.13 fold enrichment (6-mer frequency, TF over GST control); in [12], 1.19 fold enrichment (6-mer frequency, TF over GST control). The binding signal in test [13] is 1.2 fold enrichment (6-mer frequency, TF over GST control); in test [14], 1.16 fold enrichment (6-mer frequency, TF over GST control); in test [15], 1.15 fold enrichment (6-mer frequency, TF over GST control); in [16], 1.13 fold enrichment (6-mer frequency, TF over GST control); in test [17], 1.18 fold enrichment (6-mer frequency, TF over GST control).
